This passage reports Potency and outcome results from PubChem BioAssay (Tox21).

Calls of active or inactive are those of the source. Unless noted, the call rests on the fitted dose curve; in most records, active means well fitted curve in the direction sought with a large enough effect in the repeat runs; inconclusive means weak or mixed curves; inactive means no such curve, though single readings can be large; an effect the other way counts as inactive or inconclusive.

The nature of experiment [1]: qHTS assay to identify small molecule antagonists of the thyroid receptor (TR) signaling pathway - cell viability counter screen (AID 743064). Further: nearly all actives have a fitted effect of over 50% in size. Further: potency means the concentration at half of the fitted maximal effect. The essentials:
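In rat pituitary GH3.TRE-Luc reporter cells co-exposed to compound and 1 nM T3 for 23.5 h, cytotoxicity was assessed with CellTiter-Fluor in the same wells, read by fluorescence.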
(Quantitative high-throughput screening tests each substance at several concentrations.)

Experiment [2] in a line: qHTS assay to identify small molecule antagonists of the thyroid receptor (TR) signaling pathway (AID 743065). Further: potency means the concentration at half of the fitted maximal effect; nearly all actives have a fitted effect of over 55% in size. The method, boiled down:
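GH3.TRE-Luc rat pituitary cells carrying two TR response elements driving luciferase were plated for 4 h, given compound plus 1 nM T3 (final), and incubated 23.5 h at 37 C. ONE-Glo luminescence measured reporter inhibition; CellTiter-Fluor fluorescence tracked cytotoxicity.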

Experiment [3] concerns the target Estrogen receptor (Homo sapiens) (UniProt P03372). As to the kind of experiment: qHTS assay to identify small molecule antagonists of the estrogen receptor alpha (ER-alpha) signaling pathway (AID 743069; active means well fitted curve in the direction sought with a large enough effect in the signal ratio in the repeat runs, not every such curve was filed as active; inconclusive means weak or mixed curves, or effect the other way; inactive means no such curve, though single readings can be large or run the other way; the % refers to the signal ratio; further: potency means the concentration at half of the fitted maximal effect). The method, boiled down: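 A 17beta-estradiol challenge was applied right after compound transfer to ER-alpha-UAS-bla HEK293 cells previously kept in charcoal-stripped serum. Plates stood 18 hr at 37C and 5% CO2; fluorescence was read following 2 hr FRET substrate loading at room temperature.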

Experiment [4] can be described thus: qHTS assay to identify small molecule antagonists of the estrogen receptor alpha (ER-alpha) signaling pathway - cell viability counter screen (AID 743074; calls by dose curve;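 further: HEK293 cells carrying ER-alpha-UAS-bla reporter stimulated with 17beta-estradiol; nearly all actives have a fitted effect of over 45% in size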; further: potency means the concentration at half of the fitted maximal effect).
Experiment [5] has as its target Estrogen receptor (Homo sapiens) (UniProt P03372). As to the kind of experiment: qHTS assay to identify small molecule agonists of the estrogen receptor alpha (ER-alpha) signaling pathway (AID 743075; calls by dose curve;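 further: HEK293 GripTite cells with ER-alpha and UAS-driven beta-lactamase reporter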).
For experiment [6] the target is unchanged. As to the kind of experiment: qHTS assay to identify small molecule agonists of the estrogen receptor alpha (ER-alpha) signaling pathway using the BG1 cell line (AID 743079). Further: nearly all actives have a fitted effect of over 20% in size. The settings on record: BG1Luc4E2 cells, ERE-luciferase agonist, 22 h; activation: at 70.3 µM (top of the series).
A short description of experiment [7]: qHTS assay to identify small molecule antagonists of the estrogen receptor alpha (ER-alpha) signaling pathway using the BG1 cell line (AID 743080; calls by dose curve;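 further: BG1 cells stimulated with 17beta-estradiol alongside compound; nearly all actives have a fitted effect of over 25% in size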; further: potency means the concentration at half of the fitted maximal effect). The method, boiled down:
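After 5 days in phenol-red-free 10% charcoal-stripped FBS medium, BG1-Luc-4E2 cells were seeded, left 24 h at 37 C, co-treated with compounds and 17beta-estradiol for 21.5 h, then assayed for viability and luciferase.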

The target in experiment [8] is Aromatase (Homo sapiens) (UniProt P11511). As to the kind of experiment: qHTS assay to identify aromatase inhibitors (AID 743083). Further: nearly all actives have a fitted effect of over 55% in size. Further: potency means the concentration at half of the fitted maximal effect.
Sequence of Aromatase (Homo sapiens) (P11511 whole entry, looked up): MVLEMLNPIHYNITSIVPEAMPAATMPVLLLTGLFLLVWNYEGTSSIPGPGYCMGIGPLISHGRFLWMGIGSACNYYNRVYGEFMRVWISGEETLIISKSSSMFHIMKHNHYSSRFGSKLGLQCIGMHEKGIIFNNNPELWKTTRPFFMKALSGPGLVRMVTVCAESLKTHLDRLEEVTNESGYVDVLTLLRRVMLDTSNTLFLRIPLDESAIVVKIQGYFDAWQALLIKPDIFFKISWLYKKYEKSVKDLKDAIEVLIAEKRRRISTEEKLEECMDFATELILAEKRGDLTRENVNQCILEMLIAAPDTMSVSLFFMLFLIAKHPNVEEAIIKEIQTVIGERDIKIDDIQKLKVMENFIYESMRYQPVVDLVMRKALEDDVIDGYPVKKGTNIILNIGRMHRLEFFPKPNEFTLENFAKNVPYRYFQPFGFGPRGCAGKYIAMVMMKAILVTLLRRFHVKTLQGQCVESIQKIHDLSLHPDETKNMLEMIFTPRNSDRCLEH
A short description of experiment [9]: qHTS assay to identify aromatase inhibitors - cell viability counter screen (AID 743084).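 Further: cells stimulated with testosterone during compound exposure; nearly all actives have a fitted effect of over 55% in size.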 Further: potency means the concentration at half of the fitted maximal effect.
Experiment [10] is described as follows: qHTS assay to identify small molecule antagonists of the peroxisome proliferator-activated receptor gamma (PPARg) signaling pathway - cell viability counter screen (AID 743194). Further: nearly all actives have a fitted effect of over 55% in size. Further: potency means the concentration at half of the fitted maximal effect. The method, boiled down: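 PPARg-UAS-bla HEK293H cells were plated, rested 5 h at 37 C, then treated with compounds plus rosiglitazone (50 nM final) for 17 h at 37 C; viability was then read by CellTiter-Glo luminescence after 30 min at room temperature.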

A short description of experiment [11]: qHTS assay for small molecule activators of the heat shock response signaling pathway - cell viability counter screen (AID 743209). Further: nearly all actives have a fitted effect of over 50% in size. The method, boiled down:
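Same-well multiplex: after 2.5 h room-temperature incubation with LiveBLAzer B/G substrate and fluorescence reading, CellTiter-Glo reagent was added to HSE-bla HeLa cells that had received compound for 5 h at 37 C; luminescence read after 30 min.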

The nature of experiment [12]: qHTS assay for small molecule activators of the heat shock response signaling pathway (AID 743210; active means well fitted activation curve with a large enough effect in the signal ratio in the repeat runs, with a control signal flat, not every such curve was filed as active; inconclusive means weak or mixed curves; the % refers to the signal ratio). The essentials:
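Heat shock element–beta-lactamase HeLa reporter cells; qHTS with compounds for 5 h at 37 C; detection by FRET substrate fluorescence after 2.5 h at RT.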

Experiment [13] concerns the target Aryl hydrocarbon receptor (Homo sapiens) (UniProt P35869). As to the kind of experiment: qHTS assay to identify small molecule that activate the aryl hydrocarbon receptor (AhR) signaling pathway (AID 743085). Further: nearly all actives have a fitted effect of over 15% in size. Further: potency means the concentration at half of the fitted maximal effect.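 On activation: HG2L7.5c1 human HepG2 liver cells with stably integrated DRE-driven firefly reporter.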 The method, boiled down:
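AhR agonist activity is inferred from enhanced light output of a DRE-controlled firefly luciferase reporter in HepG2 cells, measured with ONE-Glo following 24 h treatment at 37C.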

Experiment [14] is described as follows: qHTS assay to identify small molecule that activate the aryl hydrocarbon receptor (AhR) signaling pathway - cell viability counter screen (AID 743086). Further: nearly all actives have a fitted effect of over 45% in size. Further: potency means the concentration at half of the fitted maximal effect. The essentials: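 HepG2-AhR-luc (HG2L7.5c1) cells, 4000/well, were preincubated 5 h at 37C, exposed to compound in qHTS format for 24 hr at 37C, then given CellTiter-Fluor for 30 min; viability was read as fluorescence in the reporter wells.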

Experiment [15] in a line: qHTS assay for small molecule agonists of the antioxidant response element (ARE) signaling pathway - cell viability counter screen (AID 743203; calls by dose curve; further: nearly all actives have a fitted effect of over 55% in size; further: potency means the concentration at half of the fitted maximal effect). The essentials:
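Measured in the same wells as the beta-lactamase ARE reporter, this read-out is CellTiter-Glo luminescence from HepG2 ARE-bla cells given compounds for 16 hrs.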

The nature of experiment [16]: qHTS assay to identify small molecule antagonists of the estrogen receptor alpha (ER-alpha) signaling pathway using the BG1 cell line - cell viability counter screen (AID 743081).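 Further: compound given together with 17beta-estradiol as the ER stimulus; nearly all actives have a fitted effect of over 45% in size.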 Further: potency means the concentration at half of the fitted maximal effect.
Experiment [17] has as its target Peroxisome proliferator-activated receptor gamma (Homo sapiens) (UniProt P37231). The experiment is described as follows: qHTS assay to identify small molecule antagonists of the peroxisome proliferator-activated receptor gamma (PPARg) signaling pathway (AID 743191; calls by dose curve; further: nearly all actives have a fitted effect of over 30% in size; further: potency means the concentration at half of the fitted maximal effect). The essentials: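 GeneBLAzer PPARg UAS-bla HEK293H cells carrying a UAS-driven beta-lactamase reporter were plated at 3000 cells/well, preincubated 5 h at 37C, then given compound for 17 h at 37C; LiveBLAzer B/G FRET substrate was read after 1 h at room temperature.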

Experiment [18] has as its system thyroid hormone receptor (rat, GH3 cells). As to the kind of experiment: qHTS assay to identify small molecule agonists of the thyroid receptor (TR) signaling pathway (AID 743066; calls by dose curve).
The target in experiment [19] is Peroxisome proliferator-activated receptor gamma (Homo sapiens) (UniProt P37231). The experiment is described as follows: qHTS assay to identify small molecule agonists of the peroxisome proliferator-activated receptor gamma (PPARg) signaling pathway (AID 743094; active means well fitted activation curve with a large enough effect in the signal ratio in the repeat runs, not every such curve was filed as active; inconclusive means weak or mixed curves, or effect the other way; inactive means no such curve, though single readings can be large or run the other way; the % refers to the signal ratio). The essentials:
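Cell-based bla reporter, HEK293H background, PPARg-driven UAS. Pre-incubation 5 h, 37C, 5% CO2. Compound 17 h, 37C. Substrate 1 h RT; fluorescence.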

A short description of experiment [20]: qHTS assay for small molecule agonists of the antioxidant response element (ARE) signaling pathway (AID 743202; active means well fitted activation curve with a large enough effect in the signal ratio in the repeat runs, not every such curve was filed as active; inconclusive means weak or mixed curves, or effect the other way; inactive means no such curve, though single readings can be large or run the other way; the % refers to the signal ratio; further: potency means the concentration at half of the fitted maximal effect). The essentials:
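Following a 16 h, 37 C exposure of reporter HepG2 cells (ARE-driven beta-lactamase, 2,000 cells/well) to compounds, FRET substrate was applied for 2 h at room temperature and fluorescence intensity recorded.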

Sequence of Aryl hydrocarbon receptor (Homo sapiens) (P35869 whole entry, looked up): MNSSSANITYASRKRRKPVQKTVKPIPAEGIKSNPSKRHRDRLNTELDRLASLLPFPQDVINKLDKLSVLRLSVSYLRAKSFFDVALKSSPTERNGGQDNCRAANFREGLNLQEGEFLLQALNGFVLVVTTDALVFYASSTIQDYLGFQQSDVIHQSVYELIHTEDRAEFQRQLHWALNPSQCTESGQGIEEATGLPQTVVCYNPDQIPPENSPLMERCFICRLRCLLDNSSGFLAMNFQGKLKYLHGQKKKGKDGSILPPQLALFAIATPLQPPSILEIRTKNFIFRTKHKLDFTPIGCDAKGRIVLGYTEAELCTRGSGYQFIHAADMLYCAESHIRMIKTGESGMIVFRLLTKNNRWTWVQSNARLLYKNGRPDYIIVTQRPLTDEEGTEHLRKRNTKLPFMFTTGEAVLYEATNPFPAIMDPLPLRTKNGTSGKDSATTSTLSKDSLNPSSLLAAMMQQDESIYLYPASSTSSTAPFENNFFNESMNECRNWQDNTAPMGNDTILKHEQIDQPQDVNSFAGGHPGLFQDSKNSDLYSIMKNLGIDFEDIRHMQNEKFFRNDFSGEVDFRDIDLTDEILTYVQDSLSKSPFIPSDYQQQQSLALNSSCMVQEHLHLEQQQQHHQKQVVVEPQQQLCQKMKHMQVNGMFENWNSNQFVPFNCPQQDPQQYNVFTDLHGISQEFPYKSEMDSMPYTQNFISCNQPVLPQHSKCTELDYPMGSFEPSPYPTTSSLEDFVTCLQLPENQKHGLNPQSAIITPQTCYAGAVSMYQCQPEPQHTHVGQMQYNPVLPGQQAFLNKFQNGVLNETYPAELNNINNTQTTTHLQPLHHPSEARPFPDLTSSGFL
Sequence of Peroxisome proliferator-activated receptor gamma (Homo sapiens) (P37231 whole entry, looked up): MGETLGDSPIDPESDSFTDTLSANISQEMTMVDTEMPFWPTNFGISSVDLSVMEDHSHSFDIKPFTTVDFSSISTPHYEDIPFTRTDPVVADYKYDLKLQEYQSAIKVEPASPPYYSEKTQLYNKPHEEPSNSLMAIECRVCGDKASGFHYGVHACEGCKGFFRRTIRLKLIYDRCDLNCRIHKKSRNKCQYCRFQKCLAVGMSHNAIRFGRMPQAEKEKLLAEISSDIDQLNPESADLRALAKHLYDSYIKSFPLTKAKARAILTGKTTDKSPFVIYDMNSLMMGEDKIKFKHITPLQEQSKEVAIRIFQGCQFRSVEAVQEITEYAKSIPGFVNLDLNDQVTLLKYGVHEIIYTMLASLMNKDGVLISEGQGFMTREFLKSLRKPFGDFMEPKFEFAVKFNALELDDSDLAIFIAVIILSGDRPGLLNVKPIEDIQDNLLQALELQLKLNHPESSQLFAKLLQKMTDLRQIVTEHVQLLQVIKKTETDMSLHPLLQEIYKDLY
Sequence of Estrogen receptor (Homo sapiens) (P03372 whole entry, looked up): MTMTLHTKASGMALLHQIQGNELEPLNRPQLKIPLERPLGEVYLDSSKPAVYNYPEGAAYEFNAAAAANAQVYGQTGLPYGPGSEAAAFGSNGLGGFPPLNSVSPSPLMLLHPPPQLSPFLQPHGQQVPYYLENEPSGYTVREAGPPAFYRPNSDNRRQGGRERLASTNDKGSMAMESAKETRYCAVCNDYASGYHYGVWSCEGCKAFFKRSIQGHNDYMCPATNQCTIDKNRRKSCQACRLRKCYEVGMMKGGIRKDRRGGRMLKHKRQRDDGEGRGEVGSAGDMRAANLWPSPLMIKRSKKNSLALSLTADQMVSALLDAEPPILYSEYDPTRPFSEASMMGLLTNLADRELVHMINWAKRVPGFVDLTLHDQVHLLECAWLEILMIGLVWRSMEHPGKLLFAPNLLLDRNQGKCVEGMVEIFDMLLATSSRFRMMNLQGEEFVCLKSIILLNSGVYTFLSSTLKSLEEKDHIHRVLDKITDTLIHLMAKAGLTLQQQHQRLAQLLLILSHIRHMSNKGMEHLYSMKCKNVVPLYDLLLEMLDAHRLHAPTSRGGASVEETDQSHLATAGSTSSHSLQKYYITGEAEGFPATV

Regarding `COC(=O)C1=C(C)NC(C)=C(C(=O)O[C@@H]2CCCN(Cc3ccccc3)C2)[C@@H]1c1cccc([N+](=O)[O-])c1`, the Potency in experiment [1] was 26.6 µM (active); in experiment [2], 11.9 µM (active); in experiment [3], 26.8 µM [inhibitor] (active); in experiment [8], 29.8 µM (active). Also, the Potency result in experiment [4], in [5], in experiment [6], in experiment [7], in experiment [9] and in experiment [10] was “inactive” throughout. Besides, the Potency result in experiment [11] and in experiment [12] was “inactive” each time.

Regarding `COc1cc(Nc2c(C#N)cnc3cc(OCCCN4CCN(C)CC4)c(OC)cc23)c(Cl)cc1Cl`, the Potency was 11.9 µM (active) in experiment [1]; 9.44 µM (active) in experiment [2]; 26.8 µM (active) in [4]; 26.6 µM (active) in experiment [8]; 13.3 µM (active) in [14]; 21.1 µM (active) in experiment [10]. Further, the Potency in experiment [15] is 18.8 µM (active). For the same compound, the Potency entry in experiment [13] and in experiment [11] was “inactive” in each case.

As to `Cc1c(C)c2c(c(C)c1OC(=O)CCC(=O)OCCO)CC[C@@](C)(CCC[C@H](C)CCC[C@H](C)CCCC(C)C)O2`, the Potency in experiment [1] is 11.9 µM (active); in experiment [2], 23.7 µM (active); in experiment [3], 9.52 µM [inconclusive] (active); in [17], 15 µM (active); in experiment [10] it was 33.5 µM (active). Further, the Potency entry in experiment [5], in experiment [6], in experiment [16], in experiment [13], in experiment [14] and in experiment [11] was “inactive” throughout. Further, in [12], the Potency entry was “inactive”.

Take `CC1(CN2CCC(n3c(=O)[nH]c4ccccc43)CC2)OCc2ccccc2-n2cccc21` (stereo not drawn): the Potency in experiment [1] was 29.8 µM (active); in experiment [2] it was 26.6 µM (active); in [15] it was 33.5 µM (active). In addition, the Potency result in experiment [4], in experiment [5], in experiment [16], in experiment [9], in [13] and in [14] was “inactive” each time. For the same compound, the Potency result in [11] and in experiment [12] was “inactive” throughout.

On to `CC(C)Nc1cccnc1N1CCN(C(=O)c2cc3cc(NS(C)(=O)=O)ccc3[nH]2)CC1`, for which the Potency result in [1], in experiment [3], in [4], in experiment [5], in [6] and in experiment [7] was “inactive” in each case. For the same compound, the Potency entry in experiment [16], in experiment [8], in [9], in [13], in [14] and in experiment [19] was “inactive” each time. Moreover, the Potency entry in experiment [17], in experiment [10], in experiment [15], in experiment [11] and in [12] was “inactive” in each case. In [18], the compound was classed as inactive.

For `CN1CCCC(n2nc(Cc3ccc(Cl)cc3)c3ccccc3c2=O)CC1` (stereo not drawn), the results for the Potency in [1], in experiment [2] and in experiment [15] were 21.1 µM (active), 21.1 µM (active) and 29.8 µM (active), respectively. For the same compound, the Potency entry in [3], in experiment [4], in experiment [5], in experiment [6], in experiment [8] and in experiment [9] was “inactive” in each case. The Potency result in [13], in [14], in [19], in experiment [11] and in experiment [12] was “inactive” throughout.

Consider `CCOc1ccc(Cc2nccc3cc(OCC)c(OCC)cc23)cc1OCC`, for which the Potency result in [1], in experiment [4], in experiment [5], in experiment [8], in experiment [9] and in [14] was “inactive” in each case. The Potency result in [19], in experiment [10], in experiment [15], in experiment [11] and in [12] was “inactive” in each case. Further, the call in experiment [18] was inactive. In experiment [7], the Potency was 11.4 µM (active).

On to `C[C@@H]1CC(=O)NN=C1c1ccc(NN=C(C#N)C#N)cc1`, for which the Potency in experiment [1] is 15 µM (active); in experiment [2] it was 13.3 µM (active); in experiment [16] it was 23.7 µM (active); in experiment [8] it was 29.8 µM (active); in experiment [9], 26.6 µM (active); in experiment [13] it was 15 µM (active). Further, in [14], the Potency is 26.6 µM (active). The Potency result in experiment [3], in [4], in [5], in experiment [7], in experiment [10] and in experiment [15] was “inactive” each time. In [11], the Potency entry was “inactive”.

For `O=[N+]([O-])c1ccc(O/N=C/c2cc(Br)c(O)c(Br)c2)c([N+](=O)[O-])c1`, the Potency was 10.8 µM (active) in [1], 9.64 µM (active) in experiment [2], 19.4 µM (active) in experiment [17] and 8.59 µM (active) in experiment [20]. Besides, the compound was called inactive in experiment [18]. The Potency entry in [8], in experiment [9], in experiment [14], in experiment [19] and in experiment [11] was “inactive” in each case.
